The results in this text go back to PubChem BioAssay (NCI).

SMILES strings stand for the structures. Compounds without any hit were thinned out: in the full panel of roughly 83,000, 20% have a hit.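 Interpretation: 100, growth as untreated; towards 0, rising growth inhibition; 0, no net growth; 0 to -100, cell death. Compounds scoring below 10 were considered active.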 Values without a mark were called inactive.

The assay relates to ACHN renal. The assay can be described thus: NCI-60 one-dose screen, 48 h (100 = growth as untreated, 0 = no growth, -100 = all killed). To be noted: 10 µM unless noted. The protocol: Growth inhibition of the ACHN human tumor cell line is measured as a screen for anti-cancer activity. Cells are grown in 96 well plates and exposed to the test compound for 48 hours. Compounds are tested at a single concentration, which is 10^-5 M for most compounds. The reported endpoint is percent growth (GI% or GIPRCNT), where numbers from 0 - 100% represent growth inhibition, and numbers from -100% - 0 represent cell death. For example, a value of 40 represents 60% growth inhibition. A value of 0 means no net growth occurred over the course of the experiment. A value of -40 indicates 40% of cells at the beginning of the experiment died by the end of the experiment. A value of -100 means all cells are dead at the end of the experiment.
NCI-60 Human Tumor Cell Lines Screen was performed using the standard one-dose NCI protocol, which is described in more detail at https://dtp.cancer.gov/discovery_development/nci-60/default.htm.
Compounds with GIPRCNT values below 10 were considered active. Activity score was based on GIPRCNT using the following formula: […]
Score is 0 for GIPRCNT values of 100 or above, 50 for GIPRCNT values of 0, and 100 for GIPRCNT values of -100.
On to `COC(=O)c1cc(=O)nc(N/N=C/c2ccco2)s1`, for which the growth is 104%.
Under `CCNc1nc(S(=O)(=O)CC)nc2ccccc12` stands 86.1%.
Next, `ClC(Cl)c1nc(-c2ccccc2)nc2cc(-c3ccccc3)nn12`: 46.2%.
Under `C=C1c2nc3ccccc3n2C=C(c2ccc(Cl)cc2)N1Cc1ccccc1` stands 81.4%; under `N=C(N)c1ccc(-c2cc(Cl)cc(Cl)c2)cn1`, 91.3%; under `CN(C)c1ncnc2c1ccn2C1OC(CO)C(O)C1O` (stereo not given), 32.3%.
With `CN1C(=O)N(C)C2C1NN=c1s/c(=C\C=C\c3ccccc3)c(=O)n12` (stereo not given), the growth is 63.8%.
Under `COc1ccc(-c2ccc(-c3ccc(C(=N)N)s3)s2)cc1Cl` stands 16.9%; under `O=C(Nc1ccncc1)C(=O)c1cn(S(=O)(=O)c2ccc(Oc3ccccc3)cc2)c2ccccc12`, 86.3%; under `O=C1CCCCC1(c1ccccc1)c1ccccc1`, 101%.
Turning to `C=C1CCC2C3(C)COC(c4c(OC)cccc4OC)OC3CCC2(C)C1C/C=C1/C(=O)OCC1O` (stereo not given), the growth was 66%.
Under `Cc1[nH]c2ccc(F)cc2c1CCNC(=O)C1CCN(C(=O)c2ccccc2)CC1` stands 97% [25 µM].
Next, `Cc1nc2c3c(ncn2n1)Oc1c(c(=O)[nH]c2ccccc12)C3c1ccc(Cl)cc1` (stereo not given): 96.1%; `O=C(NNC(=O)N1c2ccccc2C=Cc2ccccc21)c1ccccc1`: 102%; `Cc1ccc(S(=O)(=O)NC(=O)n2cc(-c3ccncc3)c(-c3ccc(Cl)c(O)c3)n2)cc1`: 94.5%.
Next, `COc1cc2c(=O)n(C3CCCCCC3)c3c4cc[nH]c4ncc3c2cc1OC`: 70.5%; `CC[N+](CC)=c1cc2oc3cc(N(C)C)ccc3nc-2cc1C`: 73%; `N/C(=N\S(=O)(=O)c1ccccc1)Nc1nc2ccccc2s1`: 94.7%.
For the compound `COc1ccc(S(=O)(=O)n2ccc(-c3ccc4c(c3)CCC(C)(C)O4)n2)cc1OC`, the growth was 78%.
For `C=C[C@@H]1C[C@H](O)Cc2cc(F)ccc2N1`, the growth is 104%.
Next, `CN(C)c1oc(C2OC2c2ccccc2)nc1C#N` (stereo not given): 94.7%; `Oc1ccc2cc(Br)ccc2c1-c1c(O)ccc2cc(Br)ccc12`: 23.1%.
With `C1=Cc2ccccc2N(c2nnc(-c3ccccc3)o2)c2ccccc21`, the growth was 95.1%.
Under `CCCN=C1NC(=O)/C(=C/c2nc(-c3ccc(OC)cc3)n3ccccc23)S1` stands 62.7%; under `CC(=O)Oc1cccc(S(=O)(=O)n2cc(C(=O)C(=O)Nc3ccncc3)c3ccccc32)c1`, 88%; under `O=C(NNC(=S)Nc1ccccc1)c1cc2ccc1CCc1ccc(cc1)CC2`, 61.4%.
Under `Cn1ncc2c(Sc3ccc(Cl)cc3)ncnc21` stands 95.1%; under `CCOC(=O)c1c(NS(=O)(=O)c2ccc(C)cc2)sc2c1CCC1(C2)OCCO1`, 95.1%.
On to `COc1ccc(C(=O)N2NC(=O)/C(=C/c3ccc(F)cc3)N=C2c2ccccc2)cc1`, for which the growth was 94.2%.
Next, `N=c1ccc2nc3ccc(N)cc3sc-2c1`: 55.2%.
Under `CC(=O)c1cc2c(N)c(C(=O)Nc3cccc4c3OCCO4)sc2nc1C` stands 104%; under `Cc1ccc(CSC(=N)N)cc1C`, 107%.
Under `N[C@H]1CN(C(=O)c2cc3cc(Br)c(F)c(F)c3[nH]2)C[C@@H]1O` stands 102%; under `CC(C)(C)n1cc(-c2ccnc(NCCNS(=O)(=O)c3ccc(F)cc3)c2)c(-c2cccc(O)c2)n1`, 63%; under `COc1cc(-c2nn(-c3cccc(NC(=O)c4ccc(N5CCOCC5)c(C(F)(F)F)c4)c3)cc2-c2ccncc2)ccc1Cl`, 21.3%.
Take `O=C(NCc1cn(Cc2cccc(Oc3ccccc3)c2)nn1)c1cccnc1Nc1ccc(F)cc1`: the growth is 72.3%.
Under `Cc1ccc(S(=O)(=O)n2cc(C(=O)C(=O)N3CCOCC3)c3ccccc32)cc1` stands 83.9%; under `O=C(Nc1cccc(-n2cc(-c3ccncc3)c(-c3ccc(Cl)c(O)c3)n2)c1)Nc1cccc(C(F)(F)F)c1`, 11.2%.
Next, `O=c1[nH]c(-c2ccccc2)nc(CN2CCCCC2)c1O`: 106%.
As to `Cc1cc(N/N=C/c2nc(-c3ccccc3)oc2C)c2cc(Br)ccc2n1`, the growth is 89.9%.
